# Measured values: paper PMC13494018
# Biological target: CD276, Q5ZPR3
# Sequence (Q5ZPR3 whole entry): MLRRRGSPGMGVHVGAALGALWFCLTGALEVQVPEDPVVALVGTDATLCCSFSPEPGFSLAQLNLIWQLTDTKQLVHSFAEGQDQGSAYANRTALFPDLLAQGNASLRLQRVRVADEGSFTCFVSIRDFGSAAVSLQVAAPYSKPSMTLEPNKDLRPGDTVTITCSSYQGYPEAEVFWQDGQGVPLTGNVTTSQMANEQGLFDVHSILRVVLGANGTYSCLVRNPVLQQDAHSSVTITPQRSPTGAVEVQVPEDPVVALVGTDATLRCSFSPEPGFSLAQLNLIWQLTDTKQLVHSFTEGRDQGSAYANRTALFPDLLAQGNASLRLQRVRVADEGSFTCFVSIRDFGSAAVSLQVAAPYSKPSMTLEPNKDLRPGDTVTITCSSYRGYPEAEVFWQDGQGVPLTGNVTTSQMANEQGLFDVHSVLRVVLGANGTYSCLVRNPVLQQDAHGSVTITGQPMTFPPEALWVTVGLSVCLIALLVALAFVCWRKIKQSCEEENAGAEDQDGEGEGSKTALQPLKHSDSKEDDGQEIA
row,Binder,binding in a display sort
1,design_611_394c5ea9-a0d3-47c4-9d48-89ba6a28fdd0_579_dldesign_0_cycle1_af2pred (protein) DAAAQSKALQAQVAQAQALVEQARAAAADPARARALALQAFRQAQAVNRQAIALGDTATAAAAGEVMVAAARVLAA,not found (inactive)
2,design_611_394c5ea9-a0d3-47c4-9d48-89ba6a28fdd0_908_dldesign_0_cycle1_af2pred (protein) AAAAARAAAVAAAEAAAAEAIKELKAAAEEAKTATPEEAAKLMNEMLAKASRQALAMQASGDPAAAAAGARLIAAAVEYAKEIDEAIR,not found (inactive)
3,design_611_394c5ea9-a0d3-47c4-9d48-89ba6a28fdd0_2343_dldesign_0_cycle1_af2pred (protein) AQALADQQLIATVKAALKNAEELYKKDKKAGAKAFAAAAEVAKLAIEGSSAAAKPELKALEKKAKENEKKAKEDA,not found (inactive)
4,design_611_394c5ea9-a0d3-47c4-9d48-89ba6a28fdd0_1623_dldesign_0_cycle1_af2pred (protein) SAEVLAAAEKLVEIGELARKAAEAFPELAEKAAEAANLAALGLAKLASGATAAEGKKAMEKAEELAKELKKAL,not found (inactive)
5,design_611_394c5ea9-a0d3-47c4-9d48-89ba6a28fdd0_1130_dldesign_0_cycle1_af2pred (protein) MEEELKKISQAAAQAQQAAIDAKDPALRAELAQAAVEIMKLMDKAAKSTPEEAKKLAEEAEKIAEEAQKKAKASG,not found (inactive)
6,design_611_394c5ea9-a0d3-47c4-9d48-89ba6a28fdd0_2413_dldesign_0_cycle1_af2pred (protein) TAEQVEKLKERAIERLKKAAELDKEAAEELLKLYEEMKKVSENLGEAALLAAKAAAIAKNPEARALASQALADLSQAAILAAA,not found (inactive)
7,design_611_394c5ea9-a0d3-47c4-9d48-89ba6a28fdd0_1238_dldesign_0_cycle1_af2pred (protein) SAADEQAKAIAVASTQSILDQAKKILEEHPEIKEEGEKLVEEIKKLLEKAKTGDAATASKALSESLELYGKLAELAK,not found (inactive)
8,design_611_394c5ea9-a0d3-47c4-9d48-89ba6a28fdd0_1153_dldesign_0_cycle1_af2pred (protein) MEEKKKKIEEEANKVIEEATKVAELAKKHPAMRPALIAANAAISMANNAIRNIENVESAEKQLKVAKALMEYAKATAKALLAAA,not found (inactive)
9,design_611_394c5ea9-a0d3-47c4-9d48-89ba6a28fdd0_1679_dldesign_0_cycle1_af2pred (protein) GEELEKAKEEAEKLTDLAKALAAQGTPLGKAAANAMSDSAVKIVLDTAKKLGKEEEGKKYADEIKAATAAALAA,not found (inactive)
10,design_611_394c5ea9-a0d3-47c4-9d48-89ba6a28fdd0_881_dldesign_0_cycle1_af2pred (protein) GAAEAAKALAKGVAASVKRLAKEGLEEAKKDPEKGRAILENAKTFAEAVKATDPEIGDKALKYVEEAKKEAEKIVKE,not found (inactive)
11,design_611_394c5ea9-a0d3-47c4-9d48-89ba6a28fdd0_1184_dldesign_0_cycle1_af2pred (protein) GEAARERGEELVKEAEAALAAAKAAAAADPAAGLAAANAAIGLAVERMEELARLGPEARPAIERLTAIATELSKLALALKAAL,not found (inactive)
12,design_611_394c5ea9-a0d3-47c4-9d48-89ba6a28fdd0_785_dldesign_0_cycle1_af2pred (protein) LKAEAEKLAKEAAAKAKEAAAAGDAVAALAYQAAANMARSALRADPESAAKLLEVGRALKQQGDATHAAFKA,not found (inactive)
13,design_611_394c5ea9-a0d3-47c4-9d48-89ba6a28fdd0_2091_dldesign_0_cycle1_af2pred (protein) RAALEEALAKARELAEKVGEEDPEVAKEVLELIDKAAATSPATGLYYLLQALELMSRYAKESGSEVAREAAEALRAAVAIWSRLAIA,not found (inactive)
14,design_611_394c5ea9-a0d3-47c4-9d48-89ba6a28fdd0_637_dldesign_0_cycle1_af2pred (protein) SEETKEVAEAAVNAAEQAIKLAKELGDKEIEEKAKKLKEEAKKAAKKGAEALPEAKKLAREAFTLAAKALALYAKAKA,not found (inactive)
15,design_611_394c5ea9-a0d3-47c4-9d48-89ba6a28fdd0_1682_dldesign_0_cycle1_af2pred (protein) SAALEELREKGKAEANALISASMKAAAAGLAGDAATAAAAAATIEANAKEAKEKAKEYPEAKEYYEKAAKVNTQLAEGAKLL,not found (inactive)
16,design_611_394c5ea9-a0d3-47c4-9d48-89ba6a28fdd0_1101_dldesign_0_cycle1_af2pred (protein) MGGELLLDVMRAAAEAQREIAELGKEKGIPEEVTQALINRVSAAVAAVAKAAIAGDDAAKAAAAAARAAIDATLAEARAL,not found (inactive)
17,design_611_394c5ea9-a0d3-47c4-9d48-89ba6a28fdd0_1787_dldesign_0_cycle1_af2pred (protein) AAAAIAAATTGMNIAKKNANTLLAQAEATGNAGLADAAKVAADIVKANAKAAAKLADADTGAALVKDAEDFAKATNAKIAAVKAKA,not found (inactive)
18,design_611_394c5ea9-a0d3-47c4-9d48-89ba6a28fdd0_749_dldesign_0_cycle1_af2pred (protein) AAAEAAAERARQAAKAAMKSLTLAYEALGKPEQAKEDIAKVEKAIEEDPEKGAALARELAAQAAREAIKANAA,not found (inactive)
19,design_611_394c5ea9-a0d3-47c4-9d48-89ba6a28fdd0_705_dldesign_0_cycle1_af2pred (protein) AEAQEQAKKEYEKAKAVADAALATAKATGDVTAQQAKVLDAAIEAAKKAQELGDGETANKVMQVATKAMTAMAAAG,not found (inactive)

row,Binder,binding in a display sort
1,design_612_bdadb936-3f14-48ad-830f-718e38d81c30_35_dldesign_0_cycle1_af2pred (protein) SEAEKEAAKAEVRALGAQALDVALRAAARQGAPVAELAAVVQQISQLVDQGIALVEKGDLEAGLALAQQALQLAQQFAA,not found (inactive)
2,design_611_394c5ea9-a0d3-47c4-9d48-89ba6a28fdd0_1764_dldesign_0_cycle1_af2pred (protein) MLAEEARKYAEKGAEGEDSEEWFAKAAELYAQALLTSEEEARATFEALREVAERYPEKAEKVYAAISRGVQLAAQQAL,not found (inactive)
3,design_611_394c5ea9-a0d3-47c4-9d48-89ba6a28fdd0_592_dldesign_0_cycle1_af2pred (protein) DALKLIEAAAKLAKKIGLEEAAKLAEEAAKLLATGDPEAAGQGVLLLSKAYALAAADPKAAEAAALLRAALAAAAKEAIALARAAR,not found (inactive)
4,design_611_394c5ea9-a0d3-47c4-9d48-89ba6a28fdd0_1469_dldesign_0_cycle1_af2pred (protein) GKERAVEIMRRGLTEVAKEALKVSPEVAGVVQTALAKAIGAAAESMEKALEVLKKGAEEAEKLDPEIGKKVREVLKKVEEAYKE,not found (inactive)
5,design_611_394c5ea9-a0d3-47c4-9d48-89ba6a28fdd0_1995_dldesign_0_cycle1_af2pred (protein) AELAKQIAKKVMETAIKIAEEETPEAGIEAGKRAAMTAVALGDLETAEETIERVVEIARKKDPEAAERAREELEAAYARALAAVAAS,not found (inactive)
6,design_611_394c5ea9-a0d3-47c4-9d48-89ba6a28fdd0_940_dldesign_0_cycle1_af2pred (protein) MKVEEAGNKAKALLVATANAAIAADPARAQEIAKKMAEGIEKIDKLTEEEKKKLDEYSEEEQAKKVEELGKELAKEIA,not found (inactive)
7,design_611_394c5ea9-a0d3-47c4-9d48-89ba6a28fdd0_765_dldesign_0_cycle1_af2pred (protein) SSREGAAQLLLDVAKQAAAALKAAGGDEERAKKILEEAKKAAATTFEETQKALAKAAREAVKYQAAVEAA,not found (inactive)
8,design_611_394c5ea9-a0d3-47c4-9d48-89ba6a28fdd0_2334_dldesign_0_cycle1_af2pred (protein) MTPAEAQLQAGEVFLRAAEQALKAGNYESAIKLAELAIEAAKQAKKLAKAAGDEATAKKAEEVEKKAKEVLKKAKE,not found (inactive)
9,design_611_394c5ea9-a0d3-47c4-9d48-89ba6a28fdd0_1178_dldesign_0_cycle1_af2pred (protein) AELLAAAGELAVEAARYAAEADRFGPEAAPAAELFREAQKLAVQANQNPATAAEYYAKAKELMKKGKELMKKAKA,not found (inactive)
10,design_611_394c5ea9-a0d3-47c4-9d48-89ba6a28fdd0_1451_dldesign_0_cycle1_af2pred (protein) AQAIEVANKTAAAMKKQAEALAAEGEANPETAWKHYETAAKLYEIAADMVAAAGGDPAVAAALKAKAAEYKAKAKAAKAA,not found (inactive)
11,design_611_394c5ea9-a0d3-47c4-9d48-89ba6a28fdd0_1683_dldesign_0_cycle1_af2pred (protein) DEAEELVRLVEEARALAIDPATRGQGVTLFLLVGIRSGPAVRAAAVEAARAAREAAALPPEERARRLEELAARVIAAIRAEA,not found (inactive)
12,design_611_394c5ea9-a0d3-47c4-9d48-89ba6a28fdd0_1283_dldesign_0_cycle1_af2pred (protein) DTAAAQGLLAGVQAFTRRRFEAAERALRAGDREAMLAAARDLETAADIAEATAKQVPPALAAQAQALAKQARERAEEARRAAEA,not found (inactive)
13,design_611_394c5ea9-a0d3-47c4-9d48-89ba6a28fdd0_2213_dldesign_0_cycle1_af2pred (protein) GQELLAQAQKELKEGKALMKEGKYKEALAKFTQAANLAAKAAAAYADQPIAKQANAVLAEAVENMAKAQALID,not found (inactive)
14,design_611_394c5ea9-a0d3-47c4-9d48-89ba6a28fdd0_2077_dldesign_0_cycle1_af2pred (protein) ASEELLKEAVTLNMRLAVEFPEVAKYARAAAHYLMAGDAEKAVESAEKMLEEAKKAGPEAAALAEKALKATKAAAADQAAER,not found (inactive)
15,design_611_394c5ea9-a0d3-47c4-9d48-89ba6a28fdd0_2003_dldesign_0_cycle1_af2pred (protein) GELKEQTAQLLETAIQAAKLSAKQAQAAIKAATIAGSQSPETKEISEEYGKKAIEAAKKSAEEAQKVIKEWLKLVKE,not found (inactive)
16,design_611_394c5ea9-a0d3-47c4-9d48-89ba6a28fdd0_1121_dldesign_0_cycle1_af2pred (protein) SSSYEEVTAEMAAITAKAQEGVEAAKKDPAEAKKIAAEIAAKAKEIAASGFSEGAAQMAKNAAARVQKVIDAELAK,not found (inactive)
17,design_611_394c5ea9-a0d3-47c4-9d48-89ba6a28fdd0_2429_dldesign_0_cycle1_af2pred (protein) GPERAELLRNAARQAEEAIRKGDESPDGVLYYTAAALIVANAIGDPELRAKAQAAAALSPEEARKVAEELRELALERARELA,not found (inactive)
18,design_611_394c5ea9-a0d3-47c4-9d48-89ba6a28fdd0_1531_dldesign_0_cycle1_af2pred (protein) AQAQVEAMARNAAAGMRALARADGHPDVGEEMAALVLADPVEGARRAVELARERLSPEVAAAVAEIARIQIETA,not found (inactive)
19,design_611_394c5ea9-a0d3-47c4-9d48-89ba6a28fdd0_2254_dldesign_0_cycle1_af2pred (protein) GKEEAQKLVEEAREAAKKAKEYTAKALAEDLEAEGAKSWAALNEALAKASQAAQLDPELGSAAIAEVVETAKEIKEKLDAAKAA,not found (inactive)
